Results reported in PubChem BioAssay AID1347426 (Functional Genomics Laboratory (NCATS/FGL), 2020).
The whole screen tested about 31,000 sequences, of which about 1,400 (4.5%) were called active.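 The calls were made as follows: active = median seed-adjusted z-score above 1 or below -1; inactive = the rest.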 Many of the other results were omitted from the sample, so actives are more common in it than they were.

Assay: Novel Modifiers of Survival Motor Neuron (SMN) Protein: Gene Identification via Genome-wide siRNA Screen
Conditions: HEK293T SMN2-luciferase reporter, siRNA knockdown, 72 h; actives lie on both sides
Source text: Spinal muscular atrophy (SMA) is the most common neuromuscular autosomal recessive disorder and one of the leading genetic causes of infant death. SMA results from mutations inducing loss of function or deletion in the survival of motor neuron-1 gene (SMN1), leading to deficiency of the survival motor neuron (SMN) protein. Although a second nearly identical gene, SMN2, is retained in humans, its expression primarily produces an aberrantly spliced isoform that is largely unstable and quickly degraded. We performed a genome-wide RNAi screen using a cell-based reporter assay to identify genes and pathways that modulate SMN protein stability. The screen identified over 200 genes that led to the greatest increase or decrease in luciferase expression.
Using HEK293T cells stably expressing a luciferase reporter that combines the promoter and splicing based cassettes in tandem with the major portion of the native SMN2 cDNA with luciferase, we performed a genome-wide RNAi screen to identify modulators of SMN protein levels. Luciferase is expressed when full-length SMN protein is generated with luminescence signal proportional to SMN protein levels. Our luciferase-based reporter assay was used to screen Ambion Silencer Select Human Druggable Genome siRNA library (10418 genes, 3 unique siRNAs per gene) using lipid-based reverse transfection.
Briefly, 1 pmol of each siRNA was spotted to a well of a 384-well plate (Corning, Corning, NY) and 20 microL of serum-free DMEM containing […] of Lipofectamine RNAiMax (Life Technologies, Carlsbad, CA) was then added to each well. Transfected cells were maintained at 37 degrees C in 5% CO2 for 72 hours, 20 microL of ONE-Glo Reagent (Promega) was added to wells for luciferase quantification. Raw luminescence reads were normalized to Ambion(R) Silencer(R) Negative Control #2 siRNA, then log10 transformed. A robust statistical measure of median absolute deviation (MAD) to standardize siRNA activities from each screen. Common Seed Analysis was used to help prioritize clean hits as opposed to those appearing to arise from seed based off-target effects. Candidate modulators were defined as the genes having a MAD score greater than 1.0 or less than -1.0.
For GCAUUGGUGUAUGGAAUUATT against SLC6A15, the median seed-adjusted z-score was 0.0939 (inactive). In the case of CCAUGUUCAGUUCCAAGGATT against CORO1A, the median seed-adjusted z-score is reported as 0.569 (inactive). In the case of GUAAUACGAGGAAAUAGUATT against SNRPG, the median seed-adjusted z-score is reported as -3.09 (active). In the case of GGCCGUGUACUGUAUCAUUTT against NUP93, the median seed-adjusted z-score is reported as 1.01 (active). For GGAGAGGAUUAUUUCCGCATT against SDR9C7, the median seed-adjusted z-score was 0 (inactive). In the case of CGAUAUCUUCACCACAUUATT against KCNJ6, the median seed-adjusted z-score is reported as -1.6 (active). In the case of UGGGAGAAGUACAACAAUATT against FAM12A, the median seed-adjusted z-score is reported as 0.08 (inactive). In the case of GGGAGGACCUGAACAAGAATT against TAOK2, the median seed-adjusted z-score is reported as 0.28 (inactive). With GCACCUUCCUGCUAAGAUUTT against STAT3 the median seed-adjusted z-score was 0 (inactive). For GGCUUAUACAAUGUCAACATT against HOXA7, the median seed-adjusted z-score was -0.129 (inactive). With GGAUCUCAUGCACAUCUCATT against PLA2G6 the median seed-adjusted z-score was -0.123 (inactive). For GAGAGAAUCAUUACGAAAATT against MTMR2, the median seed-adjusted z-score was 0.495 (inactive). In the case of CCAAGAAGAUCAGCACCUUTT against GPR26, the median seed-adjusted z-score is reported as -1.33 (active). With GAUCAUUGCUGGGAAUCUATT against GPR52 the median seed-adjusted z-score was -1.17 (active). For GUGACCAUCUUGGACAUUATT against CELSR1, the median seed-adjusted z-score was -0.466 (inactive). With CAAGAAUGACUGUGAUGAATT against PLA2G12A the median seed-adjusted z-score was 0.139 (inactive). In the case of CAUUGACCACUACAAGUAATT against ITFG1, the median seed-adjusted z-score is reported as -0.417 (inactive). In the case of CAGUUAUGUUCUACGCAGATT against KCND2, the median seed-adjusted z-score is reported as -0.245 (inactive). With CAACUUUCAGAUCAGUGAATT against ARD1A the median seed-adjusted z-score was -1.05 (active). In the case of CCCAAGAACUGCUACGUCATT against SMPD2, the median seed-adjusted z-score is reported as -0.406 (inactive). With GCAUCUACCGGAUCCUGAUTT against DDX49 the median seed-adjusted z-score was 0.0816 (inactive). For GGAUGACGGUGUCUACUCATT against CLCA1, the median seed-adjusted z-score was 0.015 (inactive). With GACUCCUACAUGUCCAUUATT against DNM3 the median seed-adjusted z-score was 0 (inactive). In the case of UGCUGACCUCGUUACCUUUTT against UCP3, the median seed-adjusted z-score is reported as 1.23 (active). For GCAAAAAGAGCGAUCAGAATT against CNDP1, the median seed-adjusted z-score was 0.203 (inactive). In the case of CAAUCACUCAGGAACAAAUTT against CHMP6, the median seed-adjusted z-score is reported as -1.81 (active). With GUGACCUUGUCAUUCCGUATT against RGS5 the median seed-adjusted z-score was 0 (inactive). In the case of AGACCGACCUGGGCAUGAATT against SARM1, the median seed-adjusted z-score is reported as 0.343 (inactive). For CAGUUUGCUCUAUCAGUAATT against PSTPIP2, the median seed-adjusted z-score was 0.0136 (inactive). In the case of GGGCAACAGUUGAACACCATT against PDK4, the median seed-adjusted z-score is reported as -0.693 (inactive). With CAAAGGGCUAAGUUCUAAATT against TBC1D5 the median seed-adjusted z-score was 0.38 (inactive). For GAAUUACAGUGACAGUUCATT against AP3M1, the median seed-adjusted z-score was 0 (inactive). For GUACCUUGAGAAGAAAUUUTT against ACCN1, the median seed-adjusted z-score was -0.325 (inactive). With GAUAUUGCACAAAUCUAUATT against UBE2D1 the median seed-adjusted z-score was 0.508 (inactive). For CCGCGAAGAUGUUAGCAUUTT against PRSS12, the median seed-adjusted z-score was 0.119 (inactive). With GUCUAUGAAUUGGACAAGATT against PGAM1 the median seed-adjusted z-score was -0.234 (inactive). For CAGAUAUUAUGAAGAAUUUTT against GALNS, the median seed-adjusted z-score was 0.0287 (inactive). In the case of GGCGCACGCUUUUCUCUAATT against ACTR1A, the median seed-adjusted z-score is reported as 1.28 (active). With GACUUAACCAAGAGACGUATT against THOC2 the median seed-adjusted z-score was -1.22 (active). In the case of GCAUCGUGGGCAUAGCGUATT against PCSK6, the median seed-adjusted z-score is reported as 0 (inactive). With CCGAGAGUAUGUCGACUUATT against CBFB the median seed-adjusted z-score was -0.0379 (inactive). For GCUUUUGAACUAUUUGAUATT against CETN3, the median seed-adjusted z-score was -0.0815 (inactive). With GGAAGAACAUGACAACCAATT against IFIT1 the median seed-adjusted z-score was -0.489 (inactive). With ACAUCGAGUCAGAUCUUCATT against SLC11A1 the median seed-adjusted z-score was -0.516 (inactive). For CGGACCCGCUGAGACAUUATT against HOXB6, the median seed-adjusted z-score was -0.168 (inactive). For GGAAGAUCGAAAGUGCGAATT against GZMB, the median seed-adjusted z-score was -0.0378 (inactive). In the case of CAAGACCGAGAGAACAAUATT against ENOX1, the median seed-adjusted z-score is reported as 0.0694 (inactive). For CCACCUAUUUGCACAAGGATT against POMT2, the median seed-adjusted z-score was -0.614 (inactive). In the case of CCAUCGGAAUCUUGACGAATT against MX1, the median seed-adjusted z-score is reported as -1.49 (active). In the case of CCCUCACCGUGCAUGAGAATT against ZNF74, the median seed-adjusted z-score is reported as 1.17 (active). With CAUACACUCUACUCCUGCUTT against CDH26 the median seed-adjusted z-score was 0 (inactive). With GGAUAUCAAUCGAGUACAATT against PIK3R3 the median seed-adjusted z-score was -1.88 (active). For GGAACUCGUGCAUCUCCAATT against CD93, the median seed-adjusted z-score was -0.0879 (inactive). In the case of GCUCCAAAUUGGUUGUAUUTT against PRKAG1, the median seed-adjusted z-score is reported as 0.431 (inactive). In the case of ACAAGACUUAUGCAAGAUATT against XRCC6BP1, the median seed-adjusted z-score is reported as 0.128 (inactive). With GAAGGACUCUGCAUAUGAUTT against SLC2A14 the median seed-adjusted z-score was -1.09 (active). For CAUCUUCAGUCUGUACAAATT against KIR2DL5B, the median seed-adjusted z-score was 1.72 (active). For GGAAGAUCAUAGAAGUUGATT against SLC1A1, the median seed-adjusted z-score was 0.0967 (inactive). With GCAGAGAACUGGUUCCGAATT against ZNF512B the median seed-adjusted z-score was 0.212 (inactive). For CCAUUUGAGGUGAACCGUATT against RFWD3, the median seed-adjusted z-score was 0.554 (inactive). In the case of CGACAAUAUUCCUUGAUGATT against CTGLF1, the median seed-adjusted z-score is reported as 0.0231 (inactive). For GAAGGAGACUAAUGAGCAATT against FGD4, the median seed-adjusted z-score was -0.0017 (inactive). In the case of GGGAUCUAGUGAAUAAACUTT against EIF2B4, the median seed-adjusted z-score is reported as 0 (inactive). With GGACUAUGUCUGCCUAUGATT against SCN7A the median seed-adjusted z-score was 0 (inactive). In the case of CGACGGCACCUGCAAUUUUTT against IMPA2, the median seed-adjusted z-score is reported as 0.0513 (inactive). In the case of CCGUCAAAGUGAUCAACAATT against IKZF3, the median seed-adjusted z-score is reported as 0.0181 (inactive). For GAACUUGACCAGUUAGACUTT against GTF3C3, the median seed-adjusted z-score was 0.21 (inactive). In the case of CAUUUUCAGUCUUUAGAAATT against RNF34, the median seed-adjusted z-score is reported as -0.0857 (inactive). In the case of GACGGAAAGACUUACGUUATT against EIF2AK2, the median seed-adjusted z-score is reported as 0.419 (inactive).
